Measured values published in ChEMBL document CHEMBL3433997, “St. Jude Leishmania screening dataset” (2016).

How the values were obtained:
Format in all cases: functional
[1] = biological target: Solute carrier family 2, facilitated glucose transporter member 1 (Homo sapiens) (UniProt P11166); experiment: ST_JUDE_LEISH: Cytotoxicity at 2uM final concentration against transgenic Leishmania Mexicana promastigotes LmGLUT1 that are glucose transport deficient and complemented with the human glucose transporter GLUT1. Activity is measured by DNA content using SYBR green in vitro
Solute carrier family 2, facilitated glucose transporter member 1 (Homo sapiens), sequence (P11166 whole entry): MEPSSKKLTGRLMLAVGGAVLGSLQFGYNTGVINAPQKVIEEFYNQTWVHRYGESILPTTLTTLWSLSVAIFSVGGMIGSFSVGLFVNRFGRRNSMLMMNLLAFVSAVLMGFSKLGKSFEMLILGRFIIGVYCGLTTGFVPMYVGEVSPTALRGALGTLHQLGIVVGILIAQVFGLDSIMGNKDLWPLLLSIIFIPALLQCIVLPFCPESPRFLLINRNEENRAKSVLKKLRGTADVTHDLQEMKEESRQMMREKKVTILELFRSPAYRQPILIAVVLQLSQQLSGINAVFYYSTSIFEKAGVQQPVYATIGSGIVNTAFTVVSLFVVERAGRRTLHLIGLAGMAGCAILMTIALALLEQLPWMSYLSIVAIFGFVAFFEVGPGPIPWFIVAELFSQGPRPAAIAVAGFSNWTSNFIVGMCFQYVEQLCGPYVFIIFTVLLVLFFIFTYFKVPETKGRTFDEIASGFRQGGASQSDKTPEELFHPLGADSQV

[2] = biological target: Hexose transporter 1 (Plasmodium falciparum) (UniProt O97467); experiment: ST_JUDE_LEISH: Cytotoxicity at 2uM final concentration against transgenic Leishmania Mexicana promastigotes LmPfHT that are glucose transport deficient and complemented with the Plasmodium falciparum hexose transporter. Activity is measured by DNA content using SYBR green in vitro
[3] = biological target: Glucose transporter (Leishmania mexicana) (UniProt O61059); experiment: ST_JUDE_LEISH: Cytotoxicity at 2uM final concentration against transgenic Leishmania Mexicana promastigotes LmGT2 that are glucose transport deficient and complemented with the L. Mexicana glucose transporter 2. Activity is measured by DNA content using SYBR green in vitro

Compound	inhibition [1]	inhibition [2]	inhibition [3]
O=C(CCc1cccnc1)Nc1cccc(-c2ccc(-c3nc4cc(C(F)(F)F)ccc4[nH]3)s2)c1	-0.82%	1.89%	2.16%
NC1=NC(c2ccccc2)N(OCc2ccccc2)C(N)=N1 (configuration not stated)	0.52%	0.08%	0.06%
Cc1cc(N[C@@H](Cc2ccccc2)C(=O)NCc2cccs2)nc(NCCc2ccc(F)cc2)n1	8.62%	8.93%	4.14%
COc1ccc2oc(=O)c(C#N)c(O)c2c1	-0.47%	-0.32%	0.54%
CC(C)(C)Oc1ccc(C[C@@H]2NC3(C(=O)N(Cc4ccc(Cl)c(Cl)c4)c4ccccc43)C3C(=O)N(c4ccc(Br)cc4)C(=O)C32)cc1 (some centres not stated)	4.6%	4.73%	2.5%
CCOc1ccc2[nH]c(C)cc(=NN=Cc3cccnc3)c2c1	8.63%	6.06%	7.76%
CCCOc1ccc(CCNCCCCNCCc2ccc(OCCC)c3ccccc23)c2ccccc12	101%	99.1%	105%
N=C(N)Nc1nc(-c2cccc(NC(=O)NCc3cccc4ccccc34)c2)cs1	1.1%	-0.38%	0.66%
COCCN1CCC(NCC(C)(C)c2nc(-c3ccc(Cl)c(O)c3)c(-c3ccncc3)[nH]2)CC1	4.86%	8.59%	6.49%
Cc1cnc2cc3c(cc2c1N1CCN(C)CC1)NCC3	-0.55%	-0.98%	-1.24%
O=C(Nc1cccc(-c2csc(-c3nc4ccccc4[nH]3)c2)c1)c1ccncc1	11.6%	8.89%	6.69%
Cc1cccc(NC(=O)c2cnc(N3CCN(c4ccncc4)CC3)c(Cl)c2)c1	23.2%	19.8%	6.53%
O=C(NC1CCCc2ccccc21)[C@@H]1CCCN1C(=O)c1ccc(O)c(-c2cccc([N+](=O)[O-])c2)c1 (some centres not stated)	2.69%	1.92%	2.82%
CCCCNCc1ccc(-c2nc(CN(Cc3ccc(Cl)c(Cl)c3)S(=O)(=O)c3ccc(NC(C)=O)cc3)cs2)cc1	2.51%	0.43%	2.51%
O=C(Nc1ccccc1)N(Cc1ccc(-c2cccc(CNC3CCCC3)c2)cc1)C1CCN(Cc2ccccc2)CC1	0.97%	1.4%	1.42%
COc1ccc2c(c1)ncn2-c1cc(OCc2ccncc2Br)c(C(N)=O)s1	1.09%	1.34%	2.35%
COc1ccc(CCN(C)CCCCc2ccc(NC(=O)c3cccc4c(=O)c5cc(F)ccc5sc34)cc2)cc1OC	9.78%	4.42%	2.03%
Cc1cccc2nc(-c3ccc(-c4cccc(NC(=O)Nc5ccc(Cl)c(Cl)c5)c4)s3)[nH]c12	0.85%	-0.11%	0.38%
N#Cc1ccc2c(c1)CCN(CCC1CCC(NC(=O)c3cc4ccc(Br)cc4[nH]3)CC1)C2 (configuration not stated)	1.19%	0.57%	1.16%
COc1cc(C2CCN(CCCCNC(=O)c3ccc(NC(=O)c4ccc(Cl)c(Cl)c4)cc3)CC2)ccc1OC(C)C	1.53%	4.29%	1.53%
c1cncc(CCNCc2ccc(-c3cccc(-c4nc5ccccc5[nH]4)c3)cc2)c1	-0.73%	0.67%	-0.38%
Cc1nc(C)c(-c2ccc(Sc3ccc(Cl)cc3)cc2)c(O)c1Br	-2.06%	-1.57%	-1.9%
COc1cccc(-c2cc3nc4c(c(NCCCn5ccnc5)n3n2)CCCC4)c1	2.73%	5.03%	2.77%
CCOc1cc(C(=O)NCCN(C(C)C)C(C)C)ccc1-c1nc2cc(Cl)ccc2[nH]1	2.57%	1.66%	3.92%
CCc1ccc(S(=O)(=O)Nc2ccc(CCN3CCC(N4CCCCC4)CC3)cc2)cc1	13.9%	14.9%	11.4%

Compound	inhibition [1]	inhibition [2]	inhibition [3]
Clc1ccc2c(NCCNc3ccnc4cc(Cl)ccc34)ccnc2c1	-0.52%	-2.22%	-0.13%
CN(C)c1ccc(C=Cc2ccc3ccccc3n2)c(Cl)c1	91.5%	83.8%	85.2%
CCn1cnc2c(N3CCCCS3(=O)=O)cc(C(=O)N[C@@H](Cc3ccccc3)[C@H](O)CNC3CCOCC3)cc21	3.99%	2.96%	3.34%
Nc1ncnc2cc(-c3cccc(S(N)(=O)=O)c3)sc12	0.46%	3.15%	5.9%
Cc1ccc(NC(=O)c2ccc(Cl)c(Cl)c2)cc1-c1ccc(C(=O)Nc2ccncc2)cc1	-0.14%	0.86%	-1.3%
OC(c1ccc(Cl)cc1)(c1ccc(Cl)cc1)C(c1ccc(Cl)cc1)n1ccnc1 (configuration not stated)	8.37%	4.21%	2.69%
CC(C)Cn1c(Sc2ccc(C#N)c([N+](=O)[O-])c2)nnc1-c1ccc(N(C)C)cc1	-0.55%	0.63%	-4.37%
CC[C@H](C)CNC(=O)c1cncc(-c2cccc(CN(C)C3CCN(C)CC3)c2)c1	2.22%	2.75%	3.37%
N#Cc1cccc(-c2ccc(C(=O)Nc3ccc4c(c3)CCN(C3CCC3)CC4)cn2)c1	7.62%	4.8%	5.26%
CCCN(Cc1nnc(-c2cccs2)o1)C(=O)C1COc2ccccc2O1 (configuration not stated)	1.59%	3.17%	1.58%
COc1ccc(CNC2CCN(C)CC2)cc1-c1ccc(S(=O)(=O)NC2CCC2)s1	1.49%	4.46%	0.46%
O=C(NC1CC1)c1cnc(N2CCC(OCc3ccccc3)CC2)c(Cl)c1	1.59%	3.18%	-1.03%
CCN(CC)C(=O)C1CCCN(C(=O)Nc2cc(C(F)(F)F)cc(C(F)(F)F)c2)C1 (configuration not stated)	0.66%	0.55%	-2.05%
Oc1ccc(CCCNc2nc(NCc3ccccc3-c3ccccc3)nc(NC3CCNCC3)n2)cc1	-1.61%	-0.26%	-0.11%
COc1ccc(C=NN=c2c3ccccc3[nH]c3ccccc23)c2ccccc12	6.42%	5.85%	5.05%
FC(F)(F)c1cccc(CNCC2CCN(Cc3ccc4c(c3)OCO4)CC2)c1	9.53%	12.1%	12.3%
c1ccc2c(NCCCCCCNc3ccnc4ccccc34)ccnc2c1	-2.25%	-0.51%	-2.32%
COc1cc(OC)cc(C(=O)Nc2ccc(Nc3nc(C)cc(N(C)C)n3)cc2)c1	6.01%	12.8%	6.54%
CCN(CC)CCN(Cc1ccc(-c2ccc(C(F)(F)F)cc2)cc1)C(=O)Cn1c(CCc2c(F)cc(F)cc2F)nc(=O)c2ccccc21	-0.61%	0.48%	0.56%
Cc1ccc(CCC(C)NCC(O)c2cccc(C(F)(F)F)c2)cc1 (configuration not stated)	-0.37%	0.53%	0.17%
CCCCCN(C(=O)Nc1cc(C(F)(F)F)cc(C(F)(F)F)c1)C(C)c1nc2ccccc2c(=O)n1CC (configuration not stated)	-0.28%	1.02%	6.73%
CC(C(=O)N1CCCC1)N1CCN(S(=O)(=O)c2ccc(C(C)(C)C)cc2)CC1 (configuration not stated)	-0.57%	0.46%	4.07%
COc1ccc2ccccc2c1CCCCN1CCN(CC(c2ccc(F)cc2)N2CCN(C3CCCC3)CC2)CC1 (configuration not stated)	2.16%	4.07%	1.41%
C[C@H](Nc1c(Nc2ccc3[nH]ccc3c2)c(=O)c1=O)C1CCCCC1	-1.55%	0.15%	-0.44%
